Laboratory results as given in PubChem BioAssay (NCATS).
Unmarked numbers belong to inactive results. Calls of active or inactive are those of the source. Calls come from the whole dose curve; as a rule, active = well fitted curve in the direction sought with a large enough effect (not every such curve was filed as active); inconclusive = small, poorly fitted or top-dose-only effect, or effect the other way, or another doubt; inactive = no such curve, though single readings can be large or run the other way.

target: Pyruvate kinase PKM (Homo sapiens) (UniProt P14618); assay: qHTS Assay for Activators of Human Muscle Pyruvate Kinase (AID 954); details: purified human muscle pyruvate kinase, luciferase-coupled luminescence, 1 h; series mostly up to 57.5 µM; activity change, negative = inhibition: at the top concentration;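 note: 0% = uninhibited enzyme and -100% = no enzyme or full thiadiazolimine inhibition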
Sequence (P14618 whole entry, looked up): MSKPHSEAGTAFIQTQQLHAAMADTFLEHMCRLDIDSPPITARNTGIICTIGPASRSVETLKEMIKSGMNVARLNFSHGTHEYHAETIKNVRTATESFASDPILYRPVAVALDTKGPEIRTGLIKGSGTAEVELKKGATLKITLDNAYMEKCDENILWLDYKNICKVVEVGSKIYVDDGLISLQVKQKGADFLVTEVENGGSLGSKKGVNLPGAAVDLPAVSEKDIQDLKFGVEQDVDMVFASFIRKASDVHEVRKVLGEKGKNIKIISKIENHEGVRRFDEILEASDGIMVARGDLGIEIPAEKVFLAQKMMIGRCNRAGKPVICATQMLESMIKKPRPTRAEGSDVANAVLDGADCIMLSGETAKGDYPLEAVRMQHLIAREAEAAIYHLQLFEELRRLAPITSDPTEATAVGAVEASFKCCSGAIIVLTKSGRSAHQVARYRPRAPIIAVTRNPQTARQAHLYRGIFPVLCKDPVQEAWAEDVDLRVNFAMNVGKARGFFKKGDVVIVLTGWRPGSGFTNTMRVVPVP
Procedure: NIH Molecular Libraries Screening Centers Network [MLSCN]
NIH Chemical Genomics Center [NCGC]
Wael M. Rabeh, Lyudmila Nedyalkova and Hee-Wan Park [Structural Genomics Consortium, 100 College St. Toronto, Ontario, Canada]
Human pyruvate kinase muscle 2 enzyme was supplied as a highly purified (>95% pure) preparation by the Structural Genomics Consortium in Toronto (Ontario, Canada) and was assayed for its ability to generate ATP from ADP using phosphoenolpyruvate (PEP) as a substrate. ATP generation was detected in a coupled reaction by luciferase-mediated luminescence, an ATP-dependent process. Pyruvate kinase substrates, PEP and ADP, were present in the assay at Km and approximately […]-fold below Km respectively. The enzyme was assayed at an intermediate level of activity to screen for inhibitors and activators.
NCGC Assay Protocol Summary:
Three uL of substrate mix (final concentration, 50 mM imidazole pH 7.2, 50 mM KCl, 7 mM MgCl2, 0.5 mM PEP, 0.1 mM ADP, 0.01% Tween 20, 0.05% BSA) was dispensed into 1536 well plates. 23 nL of compound were delivered by a pin tool and 1 uL of enzyme mix (final concentration, 0.1 nM pyruvate kinase, 50 mM imidazole pH 7.2, 0.05% BSA) was added. Plates were incubated at room temperature for 1 hour. Two uL of detection and kinase stop mix (PKLight, Cambrex) was added, the plates centrifuged, and luminescence read by a ViewLux (Perkin Elmer) at 5 second exposure/plate. Data were normalized to the uninhibited and AC100 inhibition (no enzyme or 110 uM N-methyl-2,3-diphenyl-1,2,4-thiadiazol-5-imine; CID: 682802; LOPAC-S-4063). To monitor activation, 0.3 nM pyruvate kinase was included in one control column.

Compound | activity change, negative = inhibition [%] | outcome
NC(N)=NC(=O)Cc1c(Cl)cccc1Cl | 14.8 | 
CC[N+](C)(C)c1cccc(O)c1 | -0.796 | 
CCCCNc1ccc(C(=O)OCCN(C)C)cc1 | -16.4 | 
O=C(O)CN(CCOCCOCCN(CC(=O)O)CC(=O)O)CC(=O)O | -4.87 | 
Cc1ccc(=O)n(-c2ccccc2)c1 | -1.37 | 
CCN(CC)CCNC(=O)c1ccc(NC(C)=O)cc1 | 8.36 | 
C[N+](C)(C)CCOC(N)=O | -5.71 | 
Cc1nc2c([nH]1)c(=O)n(C)c(=O)n2Cc1ccco1 | -22.6 | 
Cc1nc2sccn2c(=O)c1CCN1CCC(=C(c2ccc(F)cc2)c2ccc(F)cc2)CC1 | -21.2 | 
CC(=O)Oc1cc(C(C)C)c(OCCN(C)C)cc1C | -28.5 | 
C#CCN(C)CCCOc1ccc(Cl)cc1Cl | -14 | 
COc1cc2c(cc1OC)-c1cc(=Nc3c(C)cc(C)cc3C)n(C)c(=O)n1CC2 | -28.1 | 
O=C(CCCN1CCC(O)(c2cccc(C(F)(F)F)c2)CC1)c1ccc(F)cc1 | -29 | 
Cc1nc2ccccn2c(=O)c1CCN1CCC(C(=O)c2ccc(F)cc2)CC1 | -18.5 | 
C(=C\c1ccccc1)/CN1CCN(C(c2ccccc2)c2ccccc2)CC1 | 2.43 | 
COc1ccc(CN(CCN(C)C)c2ccccn2)cc1 | 5.69 | 
COc1cc(C(=O)OCCCN2CCCN(CCCOC(=O)c3cc(OC)c(OC)c(OC)c3)CC2)cc(OC)c1OC | -18.8 | 
CCNC(=O)N1CCN(CCCC(c2ccc(F)cc2)c2ccc(F)cc2)CC1 | -10.8 | 
C[C@]12CCC(=O)C=C1CC[C@@H]1[C@@H]2CC[C@@]2(C)[C@H]1CC[C@]2(O)C(=O)CO | 7.91 | 
N[C@@H](COP(=O)(O)O)C(=O)O | -8.32 | 

Compound | activity change, negative = inhibition [%] | outcome
CCn1cc(C(=O)O)c(=O)c2cc3c(cc21)OCO3 | -13 | 
C[N+](C)(C)CCCCCCCCCC[N+](C)(C)C | -5.01 | 
CN1CCN(C2=Nc3ccccc3Oc3ccc(Cl)cc32)CC1 | -3.46 | 
O=C(O)CP(=O)(O)O | -7.64 | 
CCO/C([O-])=N/c1c[n+](N2CCOCC2)no1 | -10.3 | 
NCCCNCCSP(=O)(O)O | -9.4 | 
CN(C(=O)CCCOc1ccc2[nH]c(=O)ccc2c1)C1CCCCC1 | -24.2 | 
CNCCCN1c2ccccc2CCc2ccccc21 | -5.41 | 
CN=C(NC#N)NCCSCc1nc[nH]c1C | -23.7 | 
COc1cc(Cc2cnc(N)nc2N)cc(OC)c1OC | 11.2 | 
CC(=O)Nc1nnc(S(N)(=O)=O)s1 | -11.2 | 
C[n+]1cc2c3c(ccc2c2ccc4cc5c(cc4c21)OCO5)OCO3 | -87.6 | 
OCCN1CCN(CCCN2c3ccccc3C=Cc3ccccc32)CC1 |  | inactive
CN(C)C(=O)Oc1ccc[n+](C)c1 | 1.28 | 
O=C1NCN(c2ccccc2)C12CCN(CCCC(c1ccc(F)cc1)c1ccc(F)cc1)CC2 | 5.73 | 
CCCC(C(=O)OCCN(CC)CC)(c1ccccc1)c1ccccc1 | -1.47 | 
CCCCNC(=O)NS(=O)(=O)c1ccc(C)cc1 | -5.63 | 
CC1=NS(=O)(=O)c2cc(Cl)ccc2N1 | -9.55 | 
C[C@]12CCC(=O)C=C1CC[C@@H]1[C@@H]2C(=O)C[C@@]2(C)[C@H]1CC[C@]2(O)C(=O)CO | -5.66 | 
FC(F)(F)c1ccccc1-n1ccnc1 | -8.62 | 
